Assay outcomes deposited in PubChem by National Center for Advancing Translational Sciences (NCATS).
This is a sample that favours compounds with a hit; in the whole collection about 1.1% have one here.
TbPYK inhibitor = T. brucei pyruvate kinase inhibition. Q57TT1. TbPYK enzyme, Kinase-Glo Plus ATP luminescence, 45 min. Potency, µM (doses to about 76.8 µM), actives largely listed as inhibitors. actives 0.12% (n = 410,000). AID 624173; note: nearly all actives have a fitted effect of over 50% in size
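Assay buffer: 50 mM TEA pH 7.2, 100 mM KCl, 10 mM MgCl2, 0.05% BSA, 0.01% Tween-20. Pyruvate kinase from T. brucei plus substrate met compound, then ADP (130 uM final). Luminescence was read post 45 min RT.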
Giardia FBPA inh = inhibitors of Giardia lamblia fructose-1,6-bisphosphate aldolase | A8B2U2 | purified Giardia FBPA | Potency, µM (highest dose often 59.6 µM), most hits filed as inhibitors | AID 2451 | actives 0.71% (n = 290,000); note: nearly all actives have a fitted effect of over 55% in size
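Giardia FBPA (40 nM reagent) was preincubated 10 min at RT with compound (up to 57.5 uM final), then substrate plus GAPDH/TPI/NAD/arsenate coupling system with diaphorase/resazurin was added; resorufin fluorescence (525/598 nm) was read after 20 min.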
RE007 growth inh = less growth of the S. pombe RE007 Vpr strain. Potency, µM (top dose mostly 92.2 µM), hits mostly inhibitors. S. pombe RE007 Vpr strain, BacTiter-Glo ATP luminescence, 24 h. actives 0.21% (n = 360,000); active = well fitted falling curve with a large enough effect; inconclusive = small, poorly fitted or top-dose-only effect; inactive = no such curve, though single readings can be large or run the other way; note: nearly all actives have a fitted effect of over 50% in size
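Fission yeast RE007 carrying one integrated HIV-1 vpr copy, seeded at OD 0.01 in PMG+AL medium with 23 nL pinned compound. Grown 24 h at 30 degrees; viability read by BacTiter-Glo luminescence after 5 min.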
LmPK inh = blocks Leishmania mexicana pyruvate kinase activity. purified LmPK, Kinase-Glo ATP luminescence, 1 h. Potency, µM (highest dose often 57.5 µM), actives largely listed as inhibitors. actives 0.37% (n = 290,000)
Target sequence (Q27686 whole entry, looked up): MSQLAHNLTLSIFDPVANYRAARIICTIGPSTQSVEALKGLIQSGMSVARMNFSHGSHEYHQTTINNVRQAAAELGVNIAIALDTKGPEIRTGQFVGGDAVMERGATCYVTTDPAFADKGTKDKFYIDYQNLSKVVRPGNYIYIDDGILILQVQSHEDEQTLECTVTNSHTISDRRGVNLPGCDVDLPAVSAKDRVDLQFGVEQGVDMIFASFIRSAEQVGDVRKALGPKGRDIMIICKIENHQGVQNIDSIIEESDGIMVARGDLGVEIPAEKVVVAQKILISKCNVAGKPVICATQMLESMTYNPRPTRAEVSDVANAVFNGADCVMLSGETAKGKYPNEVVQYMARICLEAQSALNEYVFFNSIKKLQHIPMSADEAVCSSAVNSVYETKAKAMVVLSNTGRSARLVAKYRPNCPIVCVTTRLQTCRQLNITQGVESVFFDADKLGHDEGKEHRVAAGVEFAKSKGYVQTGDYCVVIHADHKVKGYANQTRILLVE
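Purified LmPK (0.1 nM) with 0.5 mM PEP and 0.1 mM ADP in imidazole buffer pH 7.2 with MgCl2/KCl, 1 h at room temperature. ATP formed was read by luciferase luminescence and normalized to no-enzyme and uninhibited controls.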
SARS PLpro yeast = inhibitors of SARS-CoV papain-like protease in yeast | S. cerevisiae expressing SARS-CoV PLpro, growth rescue | Potency, µM (top dose mostly 32.9 µM), most hits filed as activators | actives 0.19% (n = 330,000); calls by dose curve; note: nearly all actives have a fitted effect of over 55% in size
LmPK confirm = Confirms inhibition of Leishmania mexicana pyruvate kinase; shares compounds with LmPK inh; purified LmPK, Kinase-Glo ATP luminescence, 1 h; Potency, µM (highest dose often 57.5 µM), most hits filed as inhibitors; actives 40% (n = 150); AID 2559;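 active = compounds giving a full or partial concentration-response curve, as inhibitors or activators; inconclusive = weak, top-dose-only or unclear curve responses; inactive = no response at any tested dose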
Numbers stand for hits; . = inactive; ? = inconclusive; / = not tested or not shown; ! = not active in a repeat; [ ] = remark or other dose. Unless noted, calls come from the whole dose curve; as a rule, active = well fitted curve in the direction sought with a large enough effect; inconclusive = small, poorly fitted or top-dose-only effect, or another doubt; inactive = no such curve, though single readings can be large; an effect the other way counts as inactive or inconclusive.

SMILES | TbPYK inhibitor | Giardia FBPA inh | RE007 growth inh | LmPK inh | SARS PLpro yeast | others
COc1ccc(N2CCN(CCCNC(=O)c3ccc4nc(CCc5ccccc5)oc4c3)CC2)cc1 | . | / | / | / | /
COC(=O)C1=C(C)NC2=C(C(=O)C(C(=O)OC)C(c3ccc(OC)cc3)C2)C1c1ccccn1 (stereo unspecified) | . | . | . | . | . | LmPK confirm=.
CC12CCC=CC1C(c1cccc(Br)c1)N(Cc1ccccc1)C2=O (stereo unspecified) | / | . | / | / | /
CCn1c(-c2ccccc2Cl)nn(CC(=O)Nc2ccc(OC)cc2)c1=S | . | . | . | . | . | LmPK confirm=.
CC(=O)OC1C(=O)OCC23CCC4(C)OC4C2OC2CC(OC(=O)C=CC=CC(=O)OCCC1C)C3(C)C21CO1 (stereo unspecified) | . | / | 5.62µM | / | /
COc1cccc(C(C[N+](=O)[O-])c2c(C)[nH]n(-c3ccccc3)c2=O)c1 (stereo unspecified) | . | 13µM | ? | . | .
O=C(CC1SC2=NCCN2C1=O)Nc1ccc(Br)cc1 (stereo unspecified) | . | . | . | . | .
Nc1ncnc2c1ncn2[C@@H]1O[C@H](COP(=O)(O)CP(=O)(O)OP(=O)(O)O)[C@H](O)[C@H]1O | / | . | / | / | /
CCCSCCCNC(=O)CN1C(=O)COc2ccc(S(=O)(=O)N3CCC(C)CC3)cc21 | . | / | / | / | /
O=C(c1ccccc1)N1CCCCC1CCN1CCCCC1 (stereo unspecified) | . | / | / | / | /
O=C(N/N=C/c1cccnc1)c1[nH]ncc1Br | . | . | . | 17.8µM | .
Nc1ncnc2c1ncn2[C@@H]1O[C@H](COP(=O)(O)O)[C@@H](O)[C@H]1O | ? | . | ? | 10µM | . | LmPK confirm=6.5µM
C[N+]1(CC2COC(c3ccccc3)(c3ccccc3)O2)CCCCC1 (stereo unspecified) | . | / | / | / | /
COc1cc(OC)cc(-c2n[nH]c(=S)n2-c2cc(OC)ccc2OC)c1 | ? | . | . | 3.55µM | ?
CCNc1ccc2noc3c2c1C(=O)c1ccccc1-3 | ? | . | . | . | .
COc1ccc(-n2sc3ccccc3c2=O)cc1 | 11.2µM | / | . | / | /
N[C@@H](C(=O)N[C@H]1C(=O)N2C(C(=O)O)=C(Cl)CC[C@H]12)c1ccccc1 | . | / | / | / | /
COC(=O)c1ccc(-n2c(C)cc(C(=O)CCl)c2C)cc1 | . | . | 25.1µM | . | .
COc1ccc(OC)c2[nH]c(=O)c(CCNS(=O)(=O)c3ccc(C)cc3)cc12 | . | ? | . | . | . | LmPK confirm=.
C/C(=N\NC(=S)NC1CCCCC1)c1ccc(O)cc1 | . | . | . | . | .
COc1ccc(-c2noc(-c3ccc(N4CCC(C)CC4)c([N+](=O)[O-])c3)n2)cc1OC | . | / | / | / | /
Cc1ccc(-c2cc(=O)c3cc(C)ccc3[nH]2)cc1 | . | . | . | . | .
COc1ccc(CNC(=O)CCC2N=C3c4ccccc4N=C(SCc4cccc(F)c4)N3C2=O)cc1 (stereo unspecified) | . | / | / | / | /
O=C1c2ccccc2C(=O)C1c1ccnc2ccccc12 | . | . | . | 7.08µM | . | LmPK confirm=?
CSc1ncc2c(n1)-c1ccccc1N(Cc1ccccc1)S2(=O)=O | . | / | / | / | /
SMILES | TbPYK inhibitor | Giardia FBPA inh | RE007 growth inh | LmPK inh | SARS PLpro yeast | others
Cc1ccc(C(=O)NNC(=O)CSc2nnc(-c3ccncc3)n2-c2ccc(C)cc2)cc1 | / | . | / | . | . | LmPK confirm=.
Cc1cc(C)c2cc(C#N)c(NCCOC(=O)c3ccccc3C)nc2c1 | . | . | . | . | . | LmPK confirm=.
O=C(Nc1noc2ccccc12)c1c(F)cccc1F | . | / | / | / | /
COc1cc(/C=C/C(=O)c2ccc([N+](=O)[O-])o2)ccc1O | . | / | 13µM | / | .
CCc1ccc(C(=O)c2cn(CC(=O)Nc3ccc4c(c3)OCCO4)c3ccc(CC)cc3c2=O)cc1 | . | / | / | / | /
S=C(NN=Cc1ccc2c(c1)OCO2)NN=Cc1ccc2c(c1)OCO2 | . | / | . | / | /
CCc1n[nH]c(=S)n1/N=C/c1ccc2c(c1)OCO2 | ? | . | . | . | . | LmPK confirm=.
CCOC(=O)c1nnn(-c2nonc2N)c1-c1ccc(C)cc1 | . | . | . | . | . | LmPK confirm=.
CCCNC(=O)c1nnsc1S(=O)c1ccc(Cl)cc1 (stereo unspecified) | . | . | 3.55µM | . | .
COC(=O)CSC1=NS(=O)(=O)c2ccccc21 | 22.4µM | . | . | 5.01µM | . | LmPK confirm=?
CCNC1=C(Cl)C(=O)c2ccccc2C1=O | . | ? | 16µM | . | .
Cc1occc1C(=O)O/N=C(\N)c1ccccc1 | ? | . | ? | 3.55µM | . | LmPK confirm=10.3µM
O=S(=O)(Nc1cccc2cccnc12)c1ccccc1O | / | 20µM | / | / | /
COc1ccc(OC)c(-c2csc(NC(=O)Cc3ccc(F)cc3)n2)c1 | . | / | . | . | .
Cc1cc(O)c(-c2cc(O)c(C)cc2O)cc1O | ? | 15.8µM | . | 0.708µM | . | LmPK confirm=?
Cc1ccc(Cl)cc1NS(=O)(=O)c1cn(C)nc1C | . | / | . | . | .
Cc1nc2nc(SCc3ccc(F)cc3Cl)nn2c(C)c1Cc1ccccc1 | . | / | / | / | /
Cc1ccc(-c2nnn3c2nc(NCCc2ccccc2)c2ccccc23)cc1 | . | / | / | / | /
COc1cccc(-c2nc3ccccc3s2)c1 | . | . | ? | 10µM | . | LmPK confirm=?
Cc1cc(C)c(S(=O)(=O)n2ccc(-c3ccc(OCCN(C)c4ccccn4)cc3)n2)c(C)c1 | . | . | . | . | . | LmPK confirm=.
CCOC(=O)c1c(N)sc2c1CCN(Cc1ccccc1)C2 | . | 17.7µM | / | / | /
Cc1cc(C)c2nc(NNC(=O)c3ccc(S(=O)(=O)N4CC(C)CC(C)C4)cc3)sc2c1 (stereo unspecified) | ? | . | . | . | ?
C=CCC1(O)CCC2C3CCC4=CC(=O)CCC4=C3C=CC21C (stereo unspecified) | . | / | / | / | /
COc1ccc(-c2n[nH]c(=S)n2CC(C)C)cc1 | ? | . | . | 28µM | .
O=C(O)c1ccc2cccnc2n1 | . | 5.61µM | . | . | .
SMILES | TbPYK inhibitor | Giardia FBPA inh | RE007 growth inh | LmPK inh | SARS PLpro yeast | others
O=C(O)c1ccc(S(=O)(=O)N[C@H](Cc2ccc([N+](=O)[O-])cc2)C(=O)O)cc1 | / | . | / | / | 2.2µM
O=C(c1ccccc1)n1c(=S)nc2ccccn21 | ? | . | . | 4.47µM | . | LmPK confirm=18.3µM
COc1cccc(CN(C(=O)c2cccc(C)c2)C2CCS(=O)(=O)C2)c1 (stereo unspecified) | . | / | / | / | /
Cc1ccc(-c2cc3c(nn2)-c2ccccc2C3=O)cc1 | ? | . | . | 7.08µM | . | LmPK confirm=10.3µM
Cc1ccc(C(=O)N2c3ccccc3CC2C)o1 (stereo unspecified) | . | . | ? | 6.3µM | . | LmPK confirm=?
CCc1ccc(NC(=O)C2=C(C)C(=O)OC23CCCCC3)cc1 | . | / | / | / | /
O=C(O)c1cccc(C(=O)O)n1 | / | 28.2µM | / | . | .
CCC(C)C1NC(=O)C(CCNCS(=O)(=O)O)NC(=O)C(NC(=O)C(CCNCS(=O)(=O)O)NC(=O)C(NC(=O)C(CCNCS(=O)(=O)O)NC(=O)CCCCC(C)C)C(C)O)CCNC(=O)C(C(C)O)NC(=O)C(CCNCS(=O)(=O)O)NC(=O)C(CCNCS(=O)(=O)O)NC(=O)C(C(C)CC)NC1=O (stereo unspecified) | . | . | / | / | /
N#C/C(C(N)=O)=c1/ccc2c(c1)N1C3=C(CCCC3)CC3CCCCC31N=2 (stereo unspecified) | ? | . | . | 7.9µM | .
Cc1ccc(Oc2ccccc2/C=C2\SC(=O)N(C)C2=O)cc1 | . | . | . | . | . | LmPK confirm=.
